The record followed here is PubChem BioAssay (NCATS).

Records with an inconclusive call do not appear. A number with no mark means an inactive call. Calls follow the shape of the dose curve; as a rule, active = well fitted inhibition curve with a large enough effect; inconclusive = small, poorly fitted or top-dose-only effect; inactive = flat fitted curve, though single readings scatter. Where a SMILES comes first, the peptide text is derived from it. The star is where a group is joined. βNA = c1ccc2cc(N*)ccc2c1; Cbz = O=C(OCc1ccccc1)*
% is scaled to controls: 0 for no effect and ±100 for the full control effect.

The assay deals with HEK293. The experiment in a line: Cytotoxic Profiling of Annotated Libraries Using Quantitative High-Throughput Screening (AID 1296008). Also: nearly all actives have a fitted effect of over 60% in size. Conditions: Five cell lines viability, CellTiter-Glo ATP luminescence, 48-72 h; max response: active compounds read low. An outline of the steps:
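Compounds were pin-transferred onto cells and incubated 48 or 72 hr at 37 degree Celsius, 95% humidity. CellTiter-Glo was added, plates sat 10 min at room temperature, then ATP-coupled luminescence was imaged as the viability read-out.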
In the case of `CC1(C)C[C@H](O)C[C@@]2(C)[C@H]1[C@H](O)C=C1COC(=O)[C@@]12O`, the max response is 2.99%.
As to `O=C(O)Cc1cn([C@@H]2O[C@H](CO)[C@@H](O)[C@H](O)[C@H]2O[C@@H]2O[C@H](CO)[C@@H](O)[C@H](O)[C@H]2O)c2ccccc12`, the max response was 2.13%.
Consider `C=C1CC[C@@]2(OC1)O[C@H]1CC3[C@@H]4CC=C5C[C@@H](O)C[C@@H](O[C@@H]6OC[C@H](O)[C@H](O)[C@H]6O[C@@H]6O[C@@H](C)[C@H](O)[C@@H](O)[C@H]6O)[C@]5(C)C4CC[C@]3(C)[C@H]1[C@@H]2C` (stereo not given in full), for which the max response is -17.1%.
Next, `CC(C)CC(NC(=O)OCc1ccccc1)C(=O)NC(CC(C)C)C(=O)NC(CCC(=O)O)C(=O)Nc1ccc2ccccc2c1` (stereo not drawn) (Cbz-Leu-Leu-Glu-βNA; configuration not given here): -0.688%; `OC[C@@]1(O)CO[C@H](OC[C@H]2O[C@@H](OC(CCCCc3ccc(O)cc3)CCc3ccc(O)cc3)[C@H](O)[C@@H](O)[C@@H]2O)[C@@H]1O` (stereo not given in full): -4.6%; `Nc1ccc(-n2nc(C(F)(F)F)cc2C(F)(F)F)cc1`: -3.16%.
The value for `C/C(=C\C(=O)C[C@@]12C(=O)O[C@]3(C)CC[C@H]1C[C@H]23)C(N)=O` was -18.5%; that for `Nc1ncnc2c1C(=O)N(c1ccc(C3CCC(CC(=O)O)CC3)cc1)CCO2` (stereo not given) was -15.1%.
`COC1OC(=O)C2=C1C1(C)CCCC(C)(C)C1CC2O` (stereo not given): the max response is 1.96%.
The value for `C=C(CC/C=C(\C)C(=O)O)C1(O)CC=C(C)CC1` (stereo not given) was 4.47%; that for `CC(C)Oc1ccc(-c2nc(-c3cccc4c3CCC4NCCC(=O)O)no2)cc1C#N` (stereo not given) was -10.1%; that for `C=C1CC[C@@]2(OC1)O[C@H]1CC3[C@@H]4CC=C5C[C@H](O[C@H]6OC[C@@H](O)C(O)[C@@H]6O[C@@H]6O[C@@H](C)[C@H](O)[C@@H](O[C@@H]7O[C@H](CO)[C@@H](O)[C@H](O)[C@H]7O)[C@H]6O)C[C@@H](O)[C@]5(C)C4CC[C@]3(C)[C@H]1[C@@H]2C` (stereo not given in full) was -14.3%.
Next, `CC(C)c1cc2c(c(O)c1O)[C@@]13CCCC(C)(C)C1[C@@H](O)[C@@H]2OC3=O` (stereo not given in full): -8.48%; `COc1cccc(C)c1C(=O)O[C@@H]1C[C@H](O[C@H]2[C@H](O)C[C@H](O[C@@H]3CCC[C@H]4[C@H]3C=C[C@@H]3CCCC/C=C/[C@H]5C=C(C(=O)O)[C@@H](C)C[C@@]56OC(=O)C(=C6O)OC(=O)[C@@]34C)O[C@@H]2C)O[C@H](C)[C@H]1O`: -11.9%; `CC(=O)OC1C(CO)OC(O[C@H]2[C@H](OC(=O)[C@]34CCC(C)(C)C[C@H]3C3=CCC5[C@@]6(C)CC[C@H](O[C@@H]7O[C@H](C(=O)O)[C@@H](O)[C@H](O[C@@H]8OC[C@@H](O)[C@H](O)[C@H]8O)[C@H]7O[C@@H]7O[C@H](CO)[C@H](O)[C@H](O)[C@H]7O)[C@@](C)(C=O)C6CC[C@@]5(C)[C@]3(C)C[C@H]4O)O[C@H](C)[C@H](OC3OC(C)C(OC4OCC(O)C(O)C4O)C(O)C3O)[C@@H]2O)C(O)C1O` (stereo not given in full): -1.35%.
On to `CC(C)=CCC/C(C)=C/CO[C@@H]1O[C@H](CO[C@@H]2O[C@@H](CO)[C@H](O)[C@H]2O)[C@@H](O)[C@H](O)[C@H]1O`, for which the max response was -7.37%.
As for `O=C(c1ccc(Cl)c([N+](=O)[O-])c1)N1CCN(c2ccccc2F)CC1`, the max response is 0.0452%.
The value for `COc1cc(O)c2c(c1Cl)CC(C)OC2=O` (stereo not given) was -0.0766%; that for `CCCCNc1nc(N)c2[nH]c(=O)n(Cc3ccc(OCCN(C)C)nc3)c2n1` was -20.1%.
The value for `CC(O)C(=O)/C=C/C=C/C(=O)OC1C=C2COC(=O)C2(O)C2(C)CCCC(C)(C)C12` (stereo not given) was 3.48%.
For the molecule `CC1(C)CC[C@]2(C(=O)O)CC[C@]3(C)C(=CCC4[C@@]5(C)CC[C@H](O[C@@H]6O[C@H](C(=O)O)[C@@H](O)[C@H](O[C@@H]7O[C@H](CO)[C@H](O)[C@H](O)[C@H]7O)[C@H]6O[C@@H]6O[C@H](CO)[C@@H](O)[C@H](O)[C@H]6O)C(C)(C)C5CC[C@]43C)[C@@H]2C1` (stereo not given in full), the max response is -6.56%.
Take `CC(=O)OC(C)(C)/C=C/C(=O)[C@](C)(O)C1[C@H](O)C[C@@]2(C)[C@@H]3CC=C4[C@@H](C[C@H](O[C@@H]5O[C@H](CO)[C@@H](O)[C@H](O)[C@H]5O)C(=O)C4(C)C)[C@]3(C)C(=O)C[C@]12C` (stereo not given in full): the max response is -17.8%.
The value for `CC1=CC(=O)CC(C)(C)[C@@]1(O)/C=C/C(C)O[C@@H]1O[C@H](CO)[C@@H](O)[C@H](O)[C@H]1O` (stereo not given in full) was -13.1%.
In the case of `CC(C)C1NC(=O)C(CC2(O)c3ccccc3N3C(=O)C(Cc4ccccc4)NC32)NC1=O` (stereo not given), the max response was -4.45%.
With `OC[C@@]1(O)CO[C@H](OC[C@H]2O[C@@H](OC(CCCCc3ccc(O)cc3)CCc3ccc(O)cc3)[C@H](O[C@H]3OC[C@](O)(CO)[C@H]3O)[C@@H](O)[C@@H]2O)[C@@H]1O` (stereo not given in full), the max response was -13.7%.
Take `COC(=O)c1c(CC=C(C)C)c(OC2OC(CO)C(O)C(O)C2O)c2ccccc2c1OC1OC(CO)C(O)C(O)C1O` (stereo not given): the max response is -10.1%.
With `C[C@]1(O)CC[C@@H]2C(C(=O)O)=CO[C@@H](O[C@@H]3O[C@H](COC(=O)/C=C/c4ccc(O)c(O)c4)[C@@H](O)[C@H](O)[C@H]3O)[C@@H]21`, the max response was 0.933%.
The value for `CC(C)(O)C1CC=C(C(=O)OC[C@H]2O[C@@H](Oc3cc(C(=O)O)cc(O)c3O)[C@H](O)[C@@H](O)[C@@H]2O)CC1` (stereo not given in full) was 3.21%.
Next, `COc1cc2c(cc1O)CC(O)(CO)C(CO)C2c1ccc(OC2OC(CO)C(O)C(O)C2O)c(OC)c1` (stereo not given): -0.898%; `O=C(O)CC/C=C\C[C@H]1CO[C@@H](c2ccccc2Cl)O[C@H]1c1ccccc1O`: -2.35%.
